Source: PubChem
HEK293 tox = qHTS of GLP-1 Receptor Inverse Agonists: Cytotox Screen | HEK293 cAMP-luciferase reporter cells, luminescence, 24 h | Potency, µM (top dose mostly 38.3 µM), inactives show at the top dose activity change, negative = inhibition, actives largely listed as inhibitors | 410,000 compounds, 0.13% hits | AID 624418, 2012;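 further: loss of luciferase light is scored as toxicity; on the % scale 0 is the no-effect control and ±100 the full control effect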
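Quantitative HTS format, 1536 wells, 200 cells/uL seeded. Compounds: 23 nL, 24 h, 37 °C. Detection: luciferase reagent, luminescence at 12 min RT; decreased signal taken as cytotoxic.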
Gal4-VP16 FLuc = VP16 counterscreen qHTS for inhibitors of ROR gamma transcriptional activity | Drosophila S2 Gal4-VP16 UAS-luciferase, luminescence, 20 h | Potency, µM (top dose mostly 53.6 µM), for the others: top-dose activity, negative = inhibition, usual class: inhibitors | 310,000 compounds, 3.5% hits;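 further: Gal4-VP16 expression switched on by copper sulfate through the metallothionein promoter; on the % scale 0 is the no-effect control and ±100 the full control effect; nearly all actives have a fitted effect of over 50% in size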
RORgamma inh = qHTS for inhibitors of ROR gamma transcriptional activity. Potency, µM (titrated, usually from 53.6 µM), for inactives: top-dose activity change, negative = inhibition, most hits filed as inhibitors. Drosophila S2 Gal4-RORgamma UAS-luciferase reporter, 20 h. Nuclear receptor ROR-gamma (Mus musculus), P51450. 310,000 compounds, 5.4% hits. AID 2551, 2010; further: on the % scale 0 is the no-effect control and ±100 the full control effect; nearly all actives have a fitted effect of over 60% in size
Target sequence (P51450 whole entry, looked up, the tested form may be a part): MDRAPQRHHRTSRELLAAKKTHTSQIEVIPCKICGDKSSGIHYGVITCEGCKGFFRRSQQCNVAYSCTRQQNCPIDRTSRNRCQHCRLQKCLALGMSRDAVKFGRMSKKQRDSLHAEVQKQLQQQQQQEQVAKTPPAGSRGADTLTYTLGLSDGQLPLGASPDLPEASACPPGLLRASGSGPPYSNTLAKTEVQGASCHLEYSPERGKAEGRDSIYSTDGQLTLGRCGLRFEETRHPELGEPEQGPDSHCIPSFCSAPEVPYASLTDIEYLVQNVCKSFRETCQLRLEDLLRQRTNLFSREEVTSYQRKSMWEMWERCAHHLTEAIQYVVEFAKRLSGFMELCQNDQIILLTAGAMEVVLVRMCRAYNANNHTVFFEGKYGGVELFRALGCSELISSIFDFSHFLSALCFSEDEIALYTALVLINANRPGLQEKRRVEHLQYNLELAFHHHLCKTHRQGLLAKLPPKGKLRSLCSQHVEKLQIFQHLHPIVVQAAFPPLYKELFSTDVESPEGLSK
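Stably transfected Drosophila Schneider cells are the test system, with ROR gamma fused to Gal4 and luciferase under UAS control; luminescence is read after 20 hr of 700 uM copper sulfate induction at ambient temperature.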
GLP1R inv ag = qHTS of GLP-1 Receptor Inverse Agonists (Inhibition Mode). AID 624417, 2012. HEK293 GLP-1R CRE-luciferase, luminescence, 24 h; GLP-1R form is constitutively active. Potency, µM (top dose mostly 38.3 µM), for the others: at the top dose activity change, negative = inhibition, hits mostly inhibitors. 410,000 compounds, 1.6% hits. Glucagon-like peptide 1 receptor (Homo sapiens), P43220; further: on the % scale 0 is the no-effect control and ±100 the full control effect; nearly all actives have a fitted effect of over 55% in size
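Inverse agonists were sought by their lowering of basal cAMP reporter luciferase output in HEK293 cells stably carrying constitutively active human GLP-1R, after 24 h compound treatment.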
GLP1R ag = qHTS of GLP-1 Receptor Agonists. 380,000 compounds, 0.007% hits. Glucagon-like peptide 1 receptor (Homo sapiens), P43220. HEK293 GLP-1R CRE-luciferase, luminescence, 4-6 h; cells express a hypersensitive GLP-1R form. Potency, µM (titrated, usually from 45.6 µM), for inactives: at the highest dose activation, actives largely listed as activators; further: % of control where 0% means no effect
Active calls of the source: *; [ ] = another dose, or the depositor's remark. An excerpt weighted towards active compounds, which were near 5.9% of everything screened. The call rests on the fitted dose curve; in most records, active means well fitted curve in the direction sought with a large enough effect; inconclusive means small, poorly fitted or top-dose-only effect, or another doubt; inactive means no such curve, though single readings can be large; an effect the other way counts as inactive or inconclusive. Potency means the concentration at half of the fitted maximal effect.

`Cc1cccc(OCC(=O)NCC(=O)N/N=C/c2ccc(O)cc2O)c1` gave HEK293 tox -27%, Gal4-VP16 FLuc -13%, RORgamma inh inconclusive, GLP1R inv ag inconclusive and GLP1R ag -1%.
Screening Fc1ccc(C(c2ccc(F)cc2)N2CCN(C/C=C\c3ccccc3)CC2)cc1 returned Gal4-VP16 FLuc -15% and RORgamma inh -11%.
Screening COc1ccc(OC)c(Nc2nc(-c3sc(NC(=O)C(C)(C)C)nc3C)cs2)c1 returned HEK293 tox 3%, Gal4-VP16 FLuc 11µM*, RORgamma inh inconclusive, GLP1R inv ag inconclusive and GLP1R ag -1%.
`O=C(Nc1ccc(Br)cc1)c1cc(Br)c(Br)s1` gave Gal4-VP16 FLuc 1%, RORgamma inh inconclusive and GLP1R ag 0%.
Cc1cc(O)cc(O)c1C(=O)OC1(C)C(=O)C=C2C=C(/C=C/CO)OC=C2C1=O (centres undefined) was read as Gal4-VP16 FLuc -12% and RORgamma inh -18%.
For CC(C)C[C@H](NC(=O)c1nc[nH]c1C(=O)N[C@@H](CCCCN)C(=O)OC(C)(C)C)C(=O)OC(C)(C)C the results were HEK293 tox 9%, GLP1R inv ag -10% and GLP1R ag 0%.
`O=C(NCc1ccccc1Cl)c1ccc(CS(=O)(=O)c2ccc(Br)cc2)o1` gave HEK293 tox 5% and GLP1R inv ag 10µM*.
Screening Cc1cccc(C2(c3cccc(C)c3)CC2C(=O)Nc2ccc([N+](=O)[O-])cc2O)c1 (centres undefined) returned HEK293 tox inconclusive, Gal4-VP16 FLuc 11µM*, RORgamma inh -104%, GLP1R inv ag 2.5µM* and GLP1R ag -5%.
`Cc1ccc(C)c(NC(=S)NC(NC(=O)N(C)C)C(Cl)(Cl)Cl)c1` (centres undefined) gave HEK293 tox -17%, Gal4-VP16 FLuc -5%[0.365 µM], RORgamma inh -37%, GLP1R inv ag 0% and GLP1R ag -2%.
For COCCNC(=S)NNc1ccccc1[N+](=O)[O-] the results were HEK293 tox 1%, Gal4-VP16 FLuc 11µM*, RORgamma inh inconclusive, GLP1R inv ag -17% and GLP1R ag 3%.
Screening O=C(O)c1ccc(NC(=S)NC(=O)c2ccc(-c3ccccc3)cc2)cc1 returned HEK293 tox 3%, Gal4-VP16 FLuc 1%, RORgamma inh 13%, GLP1R inv ag 104% and GLP1R ag 1%.
For O=C1/C(=C/c2ccco2)SC(=S)N1CC1CCCO1 (centres undefined) the results were HEK293 tox inconclusive, Gal4-VP16 FLuc 10%, RORgamma inh -15%, GLP1R inv ag 3% and GLP1R ag 9%.
Screening O=C(CCc1ccccc1)NC(=S)Nc1ccccc1[N+](=O)[O-] returned HEK293 tox inconclusive, Gal4-VP16 FLuc 11µM*, RORgamma inh 10µM*, GLP1R inv ag inconclusive and GLP1R ag 1%.
CCOC(=O)c1ccc(-c2ccc(/C=C(\C#N)C(=O)NCc3cccs3)o2)cc1 was read as HEK293 tox 55%, Gal4-VP16 FLuc 3.2µM*, RORgamma inh inconclusive, GLP1R inv ag 22% and GLP1R ag 2%.
`Cc1noc(C)c1-c1ccc2ncnc(NCc3cccnc3)c2c1` gave Gal4-VP16 FLuc -6% and RORgamma inh -38%.
Cc1cn2c(=O)cc(COc3ccccc3NC(=O)c3ccc(Cl)cc3)nc2s1 was read as HEK293 tox 2%, GLP1R inv ag 1% and GLP1R ag -1%.
Screening O=C(CNC(=O)c1ccccc1Br)N/N=C/c1cc(Br)ccc1O returned HEK293 tox -20%, Gal4-VP16 FLuc 5µM*, RORgamma inh 2.2µM*, GLP1R inv ag inconclusive and GLP1R ag 0%.
For CCCn1nnc(NC(=S)NC(=O)c2ccccc2OC)n1 the results were HEK293 tox 3%, GLP1R inv ag -23% and GLP1R ag 0%.
Cc1nc(Nc2nc3ccccc3o2)nc(C)c1C was read as HEK293 tox 1%, Gal4-VP16 FLuc inconclusive, RORgamma inh 11µM*, GLP1R inv ag inconclusive and GLP1R ag -1%.
`CN(C)c1ccc(N=Nc2ccc(C(=O)O)cc2)cc1` gave HEK293 tox inconclusive, Gal4-VP16 FLuc 1.4µM*, RORgamma inh 0.5µM*, GLP1R inv ag 2.5µM* and GLP1R ag -6%.
Cc1ccccc1/C=N/n1c(-c2cc(-c3ccccc3)n[nH]2)n[nH]c1=S was read as HEK293 tox 0%, Gal4-VP16 FLuc inconclusive, RORgamma inh inconclusive, GLP1R inv ag 115% and GLP1R ag 6%.
COc1ccc(S(=O)(=O)Cc2ccc(C(=O)N3CCN(c4cccc(C)c4C)CC3)o2)cc1 was read as HEK293 tox -24%, Gal4-VP16 FLuc -13%, RORgamma inh inconclusive, GLP1R inv ag inconclusive and GLP1R ag -6%.
For Cc1cc(C)n(-c2nc(NCC(C)O)c3c4c(sc3n2)CCCC4)n1 (centres undefined) the results were HEK293 tox -17%, Gal4-VP16 FLuc 1µM*, RORgamma inh inconclusive, GLP1R inv ag 2.8µM* and GLP1R ag 17%.
Screening N#Cc1c(N2CCCC(O)C2)nc(N)c2c(N)nc3c(c12)CC(=O)N3C12CC3CC(CC(C3)C1)C2 (centres undefined) returned HEK293 tox 2%, Gal4-VP16 FLuc inconclusive, RORgamma inh 4µM*, GLP1R inv ag 172% and GLP1R ag 14%.
For c1ccc2c(c1)SCc1c-2[nH]c2ccccc12 the results were Gal4-VP16 FLuc 10µM* and RORgamma inh 4.5µM*.
Screening COc1cccc(-c2nnc(NC(=O)c3cccc(F)c3)o2)c1 returned HEK293 tox 4%, Gal4-VP16 FLuc 0.79µM*, RORgamma inh 0.32µM*, GLP1R inv ag 4% and GLP1R ag -3%.
`CC(C)Oc1ccc(CNC(=O)C2CCCN(S(=O)(=O)c3ccc4c(ccn4C)c3)C2)cc1` (centres undefined) gave HEK293 tox 1% and GLP1R inv ag -2%.
